The record followed here is PubChem BioAssay (NCI).

Values joined by “and” are separate entries in the source; they are usually repeats but may differ in a detail not shown here. Identical values can stand only once. About 83,000 compounds went through this panel and 20% of them were active in at least one assay; those are over-represented in the sample as a whole.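 The endpoint reported here, percent growth, reads 100 for growth as untreated, 0 for no net growth and -100 for all cells dead.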 Active and inactive are the calls of the source. The calls were made as follows: active = growth percent below 10; inactive = the rest.

The assay deals with HL-60(TB) leukemia. The assay is described as follows: NCI-60 one-dose screen, 48 h (100 = growth as untreated, 0 = no growth, -100 = all killed). The conditions noted are these: 10 µM unless noted.
In the case of `COc1cc(OC)c2sc(-c3ccc(-n4cncc4-c4ccc(OC)c(OC)c4)cc3)nc2c1`, the growth was 58.5% (inactive).

As for `O=S(=O)(NCCCNc1cc(-c2cn(-c3ccccc3)nc2-c2cccc(O)c2)ccn1)c1ccccc1`, the growth is 42.8% (inactive).

On to `NC1=NC(=O)C(c2ccccc2)(c2ccccc2)S1`, for which the growth is 97.9% (inactive).

Take `CNS(=O)(=O)Oc1ccc(-c2ccc3occc3c2)cc1`: the growth was 100% (inactive).

On to `COc1cc2c(c(OC)c1OC)CCC(c1cccc(C(=O)Nc3cccc(Br)c3)c1)O2` (centres undefined), for which the growth was 101% (inactive).

`CCCCCc1cc[n+](CC(=O)c2ccccc2)cc1`: the growth is 91% (inactive) and 99.9% (inactive).

Take `CCNc1cc(-c2cccc(OC(F)(F)F)c2)nc2ccc(N3CCCC3)cc12`: the growth is -47.1% (active).

Regarding `Cn1c(=O)[nH]c(=O)c2nc(CCC(=O)NCCC(=O)O)c(=O)[nH]c21`, the growth is 101% (inactive).

For the molecule `Cc1ccc(NCCN2CCCCC2)c2c(=O)c3ccccc3sc12`, the growth is 1.52% (active).

Take `CCN(CC)CCCC(C)Nc1ccnc2cc(Oc3ccccc3)ccc12` (centres undefined): the growth was 69% (inactive) and 97.8% (inactive).

Turning to `CN(C)c1ncnc2c1nnn2C1OC(CO)C(O)C1O` (centres undefined), the growth was 4.4% (active).

With `CN1CCN(CC(=O)N(C)c2ccc(N=C(c3ccccc3)c3c(O)[nH]c4ccc(C#N)cc34)cc2)CC1`, the growth was 14.9% (inactive).

`COC1/C=C/OC2(C)Oc3c(C)c(O)c4c(O)c(c(/C=N/Nc5ccc([N+](=O)[O-])cc5[N+](=O)[O-])c(O)c4c3C2=O)NC(=O)C(C)=C/C=C/C(C)C(O)C(C)C(O)C(C)C(OC(C)=O)C1C` (centres undefined): the growth is -1.29% (active).

On to `O=C(Nc1cccc(C2=NCCN2)c1)c1ccc(OCCCOc2ccc(C(=O)Nc3cccc(C4=NCCN4)c3)cc2)cc1`, for which the growth was -27.3% (active).

In the case of `C[C@]12C=CC(=O)C=C1CCC1C2[C@@H](O)C[C@@]2(C)C1CC[C@]2(O)C(=O)COC(=O)CCC(=O)O` (some centres undefined), the growth is 104% (inactive).

On to `CN(C)CCCOc1c(Br)cc(/C=C/C(=O)N(C)CCc2cc(Br)c(OCCCN(C)C)c(Br)c2)cc1Br`, for which the growth is 81.9% (inactive).

As to `Cc1ccccc1C1=N[C@@H](Cc2ccccc2)C(=O)c2c(nc3ccccn23)N1`, the growth was 125% (inactive).

For the molecule `COc1cc(NC(C)CCCN)c2nccc(C)c2c1OC` (centres undefined), the growth is -3.41% (active).

Turning to `C=C(C)[C@@H]1CC[C@]2(C=O)CC[C@]3(C)[C@H](CC[C@@H]4[C@@]5(C)CCCNC(C)(C)[C@@H]5CC[C@]43C)[C@@H]12`, the growth is 7.59% (active).

As to `Cc1c2ccccc2c(C)c2c1ccc1ccccc12`, the growth is 69.9% (inactive).

Take `O=C(Nc1cccc(F)c1)c1cc(=O)[nH]c2cc(Br)ccc12`: the growth is 3.41% (active).

Consider `COc1cccc(-c2nc3sccn3c2-c2ccnc(NCCCNS(=O)(=O)c3ccc(C(F)(F)F)cc3)c2)c1`, for which the growth is 47.8% (inactive).

For the molecule `CCCCC1C(=O)N(c2ccccc2)N(c2ccccc2)C1=O`, the growth is 102% (inactive).

With `COc1cc2cc(Oc3ccc(NC(=O)Nc4ccc(Cl)c(C(F)(F)F)c4)cc3)c(C)nc2cc1OCCN1CCCCC1`, the growth was 30.5% (inactive).

For the molecule `COc1nc2c(cc1S(=O)(=O)c1ccccc1)CCc1c-2cnn1-c1ccccc1Cl`, the growth is 39.9% (inactive).

`Cn1c(-c2c(N)n(CCCN3CCOCC3)c3nc(C#N)c(C#N)nc23)nc2ccccc21`: the growth is -82.3% (active).

For `C[C@]12CCC(=O)C[C@H]1CC[C@@H]1[C@@H]2CC[C@@]2(C)[C@H]1CC[C@]2(O)C(=O)CO`, the growth is 126% (inactive).

In the case of `C[C@@H](C(=O)NCCCC#Cc1cnc(Nc2ccc(C#N)cc2)nc1NC1CC1)N(C)C(=O)/C=C/CN(C)C`, the growth is 42.6% (inactive).

For the molecule `CCCCn1c(=O)[nH]c(N)c([C@@H]2c3c([nH]c(=O)n(CCCC)c3=O)Oc3ccc4ccccc4c32)c1=O`, the growth was 13.4% (inactive).

`O=C(Nc1cccc(-n2ccc3c(NC(=O)c4ccccc4)nccc32)c1)c1ccc(N2CCOCC2)c(C(F)(F)F)c1`: the growth is -7.22% (active).

Regarding `CCOc1ccc2c(S(=O)(=O)O)cccc2c1[N+](=O)[O-]`, the growth is 113% (inactive) and 95.7% (inactive).

As for `COc1ccc(CNC(=O)[C@H](O)[C@@H](N)Cc2ccccc2)cc1`, the growth was 102% (inactive).

For `COc1cc(-c2nc3cc(Cl)c(Cl)cc3[nH]2)ccc1OCC(=O)N=Nc1c(O)[nH]c2ccc([N+](=O)[O-])cc12`, the growth was 94.9% (inactive).

As to `NS(=O)(=O)OCC1OC(n2cnc3cncnc32)C(O)C1O` (centres undefined), the growth is 37.8% [0.1 µM] (inactive) and 27.5% [0.1 µM] (inactive).
